Results on 28 compounds are retold here after PubChem BioAssay (EPA / NIEHS).

SMILES strings stand for the structures. Records with an inconclusive call do not appear. The source made the active and inactive calls. Rule for the calls, unless noted: active = hit-call score of the fitted dose curve at least 0.9, where 1 is the maximum; inactive = score below 0.9.

E-selectin (Homo sapiens), sequence (P16581 whole entry, looked up): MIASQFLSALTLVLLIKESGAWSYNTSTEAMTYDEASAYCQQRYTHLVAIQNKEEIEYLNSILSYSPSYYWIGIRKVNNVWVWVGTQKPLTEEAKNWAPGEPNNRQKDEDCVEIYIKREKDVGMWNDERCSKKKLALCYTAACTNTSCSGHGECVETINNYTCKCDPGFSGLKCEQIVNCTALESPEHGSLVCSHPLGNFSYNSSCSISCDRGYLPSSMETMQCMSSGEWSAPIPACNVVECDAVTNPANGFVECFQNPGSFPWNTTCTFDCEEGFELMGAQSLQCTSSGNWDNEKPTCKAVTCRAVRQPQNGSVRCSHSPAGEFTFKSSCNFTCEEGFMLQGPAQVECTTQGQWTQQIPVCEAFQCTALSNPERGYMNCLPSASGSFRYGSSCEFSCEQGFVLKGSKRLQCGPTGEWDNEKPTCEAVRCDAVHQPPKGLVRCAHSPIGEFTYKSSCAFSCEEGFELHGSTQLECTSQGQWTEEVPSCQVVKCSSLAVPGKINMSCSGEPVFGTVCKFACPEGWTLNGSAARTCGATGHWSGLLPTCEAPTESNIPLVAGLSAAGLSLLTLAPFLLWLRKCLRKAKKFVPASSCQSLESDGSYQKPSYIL

For one assay, the target named is human Thyroid Receptor alpha (THRa1), THRA (gene 7067) (UniProt P10827). The experiment in a line: ATG_THRa1_TRANS: Attagene TRANS-FACTORIAL HepG2 Assay for human Thyroid Receptor alpha (THRa1) (AID 2283014; active = hit-call score of the fitted dose curve at least 0.9, where 1 is the maximum).
human Thyroid Receptor alpha (THRa1), THRA (gene 7067), sequence (P10827 whole entry, looked up): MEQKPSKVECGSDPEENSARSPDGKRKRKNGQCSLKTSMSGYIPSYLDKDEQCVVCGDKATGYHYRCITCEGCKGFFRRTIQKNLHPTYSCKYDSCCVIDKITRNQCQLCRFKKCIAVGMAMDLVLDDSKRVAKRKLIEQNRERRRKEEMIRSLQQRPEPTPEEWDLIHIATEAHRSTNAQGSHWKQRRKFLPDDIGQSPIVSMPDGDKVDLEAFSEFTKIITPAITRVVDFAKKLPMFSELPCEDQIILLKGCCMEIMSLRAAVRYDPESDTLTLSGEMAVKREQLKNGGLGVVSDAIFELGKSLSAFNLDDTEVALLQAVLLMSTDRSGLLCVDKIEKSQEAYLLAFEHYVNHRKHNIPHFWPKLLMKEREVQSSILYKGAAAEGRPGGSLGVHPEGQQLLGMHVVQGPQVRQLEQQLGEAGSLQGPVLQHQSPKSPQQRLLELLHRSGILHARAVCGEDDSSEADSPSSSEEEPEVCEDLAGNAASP
Conditions: not given
The procedure, abridged:
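HepG2 cells transiently transfected with multiplexed GAL4-UAS reporter units for exogenous chimeric THRa1-Gal4; reporter mRNA measured 24 h after dosing by RT-PCR, 6-FAM labelling, HpaI digestion and capillary electrophoresis. Gain-of-signal fitted versus DMSO baseline.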
For `Clc1ccc(Cl)c(Cl)c1Cl`, the compound was called inactive.
In the case of `COc1cc(C)cc(O)c1`, the compound was called inactive.
The same measure, in the same setting: the same measure for `CCCCCCOC(=O)CC`: “inactive”.
For `COC(C)CCO` (stereo not given), the compound was classed as inactive.
The same measure, in the same setting: under `CC(CCO)CCCC(C)(C)O` (stereo not given) stands “inactive”; under `C=CC(=O)OCCn1c(=O)n(CCOC(=O)C=C)c(=O)n(CCOC(=O)C=C)c1=O`, “inactive”.
Consider `O=Cc1ccc(Cl)c([N+](=O)[O-])c1`, for which the result was inactive.
The same measure, in the same setting: under `CCCC(=O)OCCC(C)CCC=C(C)C` (stereo not given) stands “inactive”; under `CC(C)=CCC/C(C)=C/COC=O`, “inactive”.
For the compound `Cc1cccc(C)c1[N+](=O)[O-]`, the compound was called inactive.
The same measure, in the same setting: under `CCc1c(C)cc(N)c(CC)c1N` stands “inactive”; under `Nc1cc(N)cc(C(=O)O)c1`, “inactive”; under `CCCCCCCCCCCCCCCC(=O)OC[C@H](O)[C@H]1OC(=O)C(O)=C1O`, “inactive”.
`Nc1ccc(F)c([N+](=O)[O-])c1`: the compound was called inactive.
Same read-out and setting: under `CCN(CC)c1ccc(C(=C2C=CC(=[N+](CC)CC)C=C2)c2ccc(S(=O)(=O)O)cc2S(=O)(=O)[O-])cc1` stands “inactive”; under `O=S(=O)(O)c1ccc(O)c2ncccc12`, “inactive”.
As to `Nc1cc([N+](=O)[O-])ccc1Cl`, the result was inactive.
Turning to `Cc1ccc2ccccc2n1`, the compound was called inactive.
Still for that read-out and setting: under `Clc1nc(C(Cl)(Cl)Cl)c(Cl)c(Cl)c1Cl` stands “inactive”; under `NCCOCCO`, “inactive”.

Read-out in another assay: E-selectin (Homo sapiens) (UniProt P16581)
The experiment in a line: BSK_3C_Eselectin: BioMAP Diversity Plus: 3C Assay for Eselectin Biomarker Activity (AID 2283015).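 For outcome: cell surface E-selectin protein quantified by ELISA 24 h after dosing.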 As to conditions: primary human endothelial cells (HUVEC); actives raise or lower the signal. The procedure, abridged:
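Primary human umbilical vein endothelial cells (3C system) were dosed with chemical and cell-surface E-selectin measured by ELISA 24 h later. Bidirectional curve fitting used DMSO as negative control and baseline.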
As for `CCCCC(CC)COCCC#N` (stereo not given), the outcome was inactive.
As a reminder, the AC50 is the concentration giving half of the maximal activity seen. On to `Cc1ccc(O)c(C(C)(C)C)c1`, for which the concentration at half-maximal activity (AC50) is 25.5 µM (active).
On the same count and under the same terms, the same measure for `O=C1CCCCCCCCCCCCCCO1`: 20 µM (active).
In the case of `CCc1c(C)cc(N)c(CC)c1N`, the outcome was inactive.
Consider `NCCNCCN`, for which the outcome was inactive.
The same measure, in the same setting: under `C=C[Si](OCC)(OCC)OCC` stands “inactive”; under `Nc1cc([N+](=O)[O-])ccc1Cl`, “inactive”; under `O=C=NC1CCC(CC2CCC(N=C=O)CC2)CC1` (stereo not given), “inactive”.
With `CC(=O)Nc1ccccc1O`, the outcome was inactive.
Turning to `OC1OC[C@@H](O)[C@H](O)[C@H]1O` (stereo not given in full), the result was inactive.

Read-out in the next assay: Interleukin-1 alpha (IL1a), IL1A (gene 3552)
The experiment in a line: BSK_BE3C_IL1a: BioMAP Diversity Plus: BE3C Assay for Interleukin-1 alpha (IL1a) Biomarker Activity (AID 2283016). As to conditions: primary human bronchial epithelial cells; actives raise or lower the signal. A digest of the protocol: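 Human primary bronchial epithelial cells (BE3C system) were dosed with compound and IL-1a measured by ELISA 24 h later. Activity was fitted bidirectionally against DMSO baseline; cytotoxicity was tracked in parallel cultures by SRB total-protein staining.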
Take `CCCCC(CC)COCCC#N` (stereo not given): the result was inactive.
`Cc1ccc(O)c(C(C)(C)C)c1`: the AC50 is 29.6 µM (active).
As for `O=C1CCCCCCCCCCCCCCO1`, the half-maximal activity concentration (AC50) was 20 µM (active).
For `CCc1c(C)cc(N)c(CC)c1N`, the outcome was inactive.
Still for that read-out and setting: under `NCCNCCN` stands “inactive”; under `C=C[Si](OCC)(OCC)OCC`, “inactive”.
Still for that read-out and setting: under `Nc1cc([N+](=O)[O-])ccc1Cl` stands “inactive”.
Still for that read-out and setting: the same measure for `O=C=NC1CCC(CC2CCC(N=C=O)CC2)CC1` (stereo not given): “inactive”.
With `CC(=O)Nc1ccccc1O`, the result was inactive.
Still for that read-out and setting: under `OC1OC[C@@H](O)[C@H](O)[C@H]1O` (stereo not given in full) stands “inactive”.

Read-out in a further assay: Monocyte Chemoattractant Protein-1 (MCP1), CCL2 (gene 6347)
The experiment in a line: BSK_3C_MCP1: BioMAP Diversity Plus: 3C Assay for Monocyte Chemoattractant Protein-1 (MCP1) Biomarker Activity (AID 2283017). As to conditions: primary human endothelial cells (HUVEC); actives raise or lower the signal. A digest of the protocol: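 Primary human umbilical vein endothelial cells (3C system) were exposed to test chemical for 24 h, after which MCP-1 was quantified by ELISA. Activity was fitted bidirectionally against DMSO as negative control and baseline.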
As for `CCCCC(CC)COCCC#N` (stereo not given), the concentration at half-maximal activity (AC50) is 20 µM (active).
On the same count and under the same terms, under `Cc1ccc(O)c(C(C)(C)C)c1` stands 27.6 µM (active).
For `O=C1CCCCCCCCCCCCCCO1`, the AC50 was 26.5 µM (active).
`CCc1c(C)cc(N)c(CC)c1N`: the result was inactive.
The same measure, in the same setting: the same measure for `NCCNCCN`: “inactive”; for `C=C[Si](OCC)(OCC)OCC`: “inactive”; for `Nc1cc([N+](=O)[O-])ccc1Cl`: “inactive”.
On the same count and under the same terms, the same measure for `O=C=NC1CCC(CC2CCC(N=C=O)CC2)CC1` (stereo not given): “inactive”.
`CC(=O)Nc1ccccc1O`: the result was inactive.
Take `OC1OC[C@@H](O)[C@H](O)[C@H]1O` (stereo not given in full): the outcome was inactive.

Read-out in the next assay: Monocyte Chemoattractant Protein-1 (MCP1), CCL2 (gene 6347)
Kind of assay: BSK_4H_MCP1: BioMAP Diversity Plus: 4H Assay for Monocyte Chemoattractant Protein-1 (MCP1) Biomarker Activity (AID 2283018). As to conditions: primary human endothelial cells (HUVEC); actives raise or lower the signal. A digest of the protocol: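 Human umbilical vein endothelial cells (4H system) dosed with chemical; MCP-1 measured by ELISA 24 h after dosing. Bidirectional curve fitting against DMSO negative control as baseline; parallel SRB total-protein staining tracks overt cytotoxicity.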
Consider `CCCCC(CC)COCCC#N` (stereo not given), for which the result was inactive.
As to `Cc1ccc(O)c(C(C)(C)C)c1`, the concentration at half-maximal activity (AC50) is 24.9 µM (active).
As for `O=C1CCCCCCCCCCCCCCO1`, the half-maximal activity concentration (AC50) was 25.4 µM (active).
`CCc1c(C)cc(N)c(CC)c1N`: the result was inactive.
`NCCNCCN`: the result was inactive.
Take `C=C[Si](OCC)(OCC)OCC`: the outcome was inactive.
The same measure, in the same setting: the same measure for `Nc1cc([N+](=O)[O-])ccc1Cl`: “inactive”; for `O=C=NC1CCC(CC2CCC(N=C=O)CC2)CC1` (stereo not given): “inactive”; for `CC(=O)Nc1ccccc1O`: “inactive”.
With `OC1OC[C@@H](O)[C@H](O)[C@H]1O` (stereo not given in full), the result was inactive.

Read-out in another assay: Human Leukocyte Antigen - DR isotype (HLADR), HLA-DRA (gene 3122)
Kind of assay: BSK_3C_HLADR: BioMAP Diversity Plus: 3C Assay for Human Leukocyte Antigen - DR isotype (HLADR) Biomarker Activity (AID 2283019). As to conditions: primary human endothelial cells (HUVEC); actives raise or lower the signal. A digest of the protocol: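 Primary human umbilical vein endothelial cells (3C system) were dosed with compound and cell-surface HLA-DR was quantified by ELISA at 24 h. Activity was fitted bidirectionally against DMSO as negative control and baseline.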
On to `CCCCC(CC)COCCC#N` (stereo not given), for which the half-maximal activity concentration (AC50) was 20 µM (active).
For the compound `Cc1ccc(O)c(C(C)(C)C)c1`, the AC50 was 29.8 µM (active).
`O=C1CCCCCCCCCCCCCCO1`: the AC50 was 20 µM (active).
On to `CCc1c(C)cc(N)c(CC)c1N`, for which the result was inactive.
In the case of `NCCNCCN`, the outcome was inactive.
Same read-out and setting: the same measure for `C=C[Si](OCC)(OCC)OCC`: “inactive”; for `Nc1cc([N+](=O)[O-])ccc1Cl`: “inactive”; for `O=C=NC1CCC(CC2CCC(N=C=O)CC2)CC1` (stereo not given): “inactive”.
Consider `CC(=O)Nc1ccccc1O`, for which the result was inactive.
Still for that read-out and setting: under `OC1OC[C@@H](O)[C@H](O)[C@H]1O` (stereo not given in full) stands “inactive”.
